From PubChem
esBAF inh – Bmi1 luciferase reporter increase in mESCs, primary screen, esBAF inhibitor project, mouse ES cells, Bmi1 luciferase knock-in, single point | 24 h; 100% = twice the neutral-well signal | reporter increase, % at 12.5 µM | actives 2% (n = 350,000) | AID 602393, 2012; in the data active means activation above about 40%;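 further: 0% = median of the plate's neutral control wells and 100% = double that signal; a rise in the Bmi1 reporter signal indicates esBAF inhibition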
MITF act – activators of MITF-driven TRPM1 promoter reporter, primary screen, cell-based, SK-MEL-5, luciferase, single point | actives 0.75% (n = 300,000) | activation, % at 12.5 µM | SK-MEL-5 TRPM1-promoter luciferase, 24 h; % of positive control, neutral wells = 0;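 active means mean activation of at least 80% with every replicate also reaching 80%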;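 further: 0% = neutral control wells and 100% = parthenolide positive control wells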
Wnt act – Wnt/beta-catenin pathway activators, primary screen, cell-based, plate reader, single point; actives 1.2% (n = 300,000); activation, % at 9.35 µM; Wnt/beta-catenin reporter cell assay, activator; in the data active means activation above about 30%, passing the limit was not always enough;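 further: 0% = neutral control wells and 100% = positive control wells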
HIV Env fusion – inhibitors of HIV-1 Env-driven cell-cell fusion, primary screen, HeLa-JRFL effector, CEM21 target cells, luciferase. actives 1.1% (n = 360,000). AID 651610, 2012. inhibition, % at 12.3 µM;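 active means mean replicate inhibition score of at least 50 and every replicate individually at or above 50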;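 further: 0% = plate neutral controls and 100% = maraviroc near 300 nM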
miR-122 sensor – miR-122 Renilla sensor signal increase in Huh7, primary screen, miR-122 inhibitor project, cell-based, single point, plate reader. activation (reporter increase), % at 12.5 µM. Huh7 miR-122 Renilla luciferase sensor, 48 h; neutral wells = 0, positive control = 100. actives 0.3% (n = 340,000);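 active means mean replicate activation score at least 90 and every replicate individually at or above 90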;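 further: higher luciferase means less miR-122 activity so hits act as miR-122 inhibitors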
The depositor's hits bear a star; ? = inconclusive; · = no result shown; [ ] = another dose, or the depositor's remark. In the library only some 3.4% were active in any assay of this set; here they are far more common.

SMILES | esBAF inh | MITF act | Wnt act | HIV Env fusion | miR-122 sensor
O=C(NC(=S)Nc1cccnc1Cl)c1ccc(Cl)cc1 | ? | 34.0 | 35.6* | -76.8 | -0.1
CC(C)CC#Cc1cnc2c(c1)C(=O)N([C@@H](C)CO)C[C@H](C)[C@@H](CN(C)Cc1ccc(C(=O)O)cc1)O2 | 5.6 | · | · | -3.8[16.7 µM] | -7.3[16.7 µM]
O=S(=O)(CCc1nc2ccccc2[nH]1)c1ccc(Cl)cc1 | 5.9 | -4.2 | -1.6 | 6.6 | ·
C=CCn1cccc(C(=O)Nc2ccc(SC)cc2)c1=O | 54.9* | 75.8 | 25.4 | -29.3 | 0.7
CC(=O)c1ccccc1NC(=O)c1ccc(N2CCCC2=O)cc1 | ? | 60.0 | 19.5 | -14.6 | ·
COc1ccc(S(=O)(=O)Nc2cc3c4c(oc3c3ccccc23)CC(C)(C)CC4=O)cc1 | -8.7 | · | · | 33.3 | 39.4
O=C(COc1ccccc1)N1CCc2ccccc21 | · | 34.2 | · | -26.9 | ·
Cc1noc(C)c1NC(=O)Nc1ccc2c(c1)CC(=O)N([C@@H](C)CO)C[C@H](C)[C@@H](CN(C)C(=O)Nc1ccccc1)O2 | -0.7 | · | · | -11.3[16.7 µM] | -3.7[16.7 µM]
O=C1/C(=C/c2ccncc2)CCC/C1=C\c1ccncc1 | -72.4 | -96.7 | -25.3 | 89.0* | -77.8
C[C@H](CO)N1C[C@H](C)[C@H](CN(C)C(=O)Nc2cccc3ccccc23)OCCCC[C@H](C)Oc2ccc(NC(=O)c3ccccc3)cc2C1=O | 16.9 | · | · | -27.4[16.7 µM] | -9.1[16.7 µM]
COC(=O)C1C(=O)c2c([nH]c(C(=O)OCC3CCCO3)c2C)CC1C (configuration not stated) | 55.4* | ? | 16.9 | -12.6 | -2.2
CC(C)c1ccc2c(c1)C(c1ccc(N3CCOCC3)cc1)=NNC(c1cccs1)=N2 | 65.2* | · | 12.1 | -28.6 | -4.9
O=C(NCC[C@@H]1CC[C@@H](NC(=O)C2CC2)[C@@H](CO)O1)c1ccc(F)cc1 | 2.0 | · | · | 2.3[16.7 µM] | ·
Cc1ccccc1NC(=O)C1CCCN1S(=O)(=O)c1ccccc1C(F)(F)F (configuration not stated) | 3.6 | -2.9 | 49.9* | 24.9 | 4.1
CC(=O)Nc1ccc2nc(-c3ccc(Br)o3)[nH]c2c1 | · | 66.2 | -1.3 | -15.2 | ·
C[C@@H]1CN([C@H](C)CO)C(=O)c2cc(-c3ccccc3)cnc2O[C@@H]1CN(C)C(=O)Cc1ccccn1 | -3.2 | · | · | -1.6[16.7 µM] | 4.2[16.7 µM]
COCC(=O)Nc1ccc2c(c1)C(=O)N(C)[C@H]1CC[C@@H](CC(=O)NCc3ccccc3F)O[C@@H]1CO2 | -1.8 | · | · | -7.3[16.7 µM] | 25.0[16.7 µM]
C(/C=C/c1ccco1)=N/N1CCN(c2ccccc2)CC1 | 25.1 | 113.0* | · | · | 10.6
O=C(N[C@H](c1cccc(Br)c1)[C@@H]1CCCC=C1c1ccccc1)C(F)(F)F | · | · | 2.7 | 67.0* | ·
O=C1[C@H]2[C@@H](c3ccc(F)cc3)N3C(=O)N(c4ccc(Br)cc4)C(=O)[C@@]3(Cc3ccc(Cl)cc3)[C@H]2C(=O)N1C1CCCCC1 | -7.5 | -14.6 | -10.8 | 72.0* | 4.1
C[C@H]1CN([C@@H](C)CO)C(=O)c2cccc(NC(=O)C3CCOCC3)c2O[C@@H]1CN(C)Cc1ccc(C(F)(F)F)cc1 | -4.1 | · | · | · | 105.3*[16.7 µM]
Cc1ccc(S(=O)(=O)Nc2ccc3c(c2)C(=O)N([C@@H](C)CO)C[C@H](C)[C@H](CN(C)C)OCCCC[C@@H](C)O3)cc1 | -6.8 | · | · | 3.6[16.7 µM] | -0.4[16.7 µM]
CN(C(=O)COC(=O)c1cc([N+](=O)[O-])ccc1Sc1ccccc1)C1CCS(=O)(=O)C1 (configuration not stated) | 2.8 | -3.2 | -2.5 | 4.3 | 0.1
CNC[C@@H]1OCCCC[C@H](C)Oc2ccc(NC(=O)CCC(F)(F)F)cc2C(=O)N([C@H](C)CO)C[C@H]1C | -0.2 | · | · | 16.2[16.7 µM] | -3.0[16.7 µM]
O=[N+]([O-])c1ccc(C2CCCC/C2=N/OCc2ccc(F)cc2)c([N+](=O)[O-])c1 (configuration not stated) | -9.4 | · | · | 64.8* | -1.3
CCOc1cccc(OCCOc2ccccc2[N+](=O)[O-])c1 | 80.3* | ? | · | · | -1.3
Cc1noc(C)c1S(=O)(=O)Nc1ccc2c(c1)C(=O)N([C@@H](C)CO)C[C@H](C)[C@@H](CN(C)S(=O)(=O)c1ccc(Cl)cc1)OCCCC[C@@H](C)O2 | 7.1 | · | · | 27.1[16.7 µM] | 15.1[16.7 µM]
Cn1nc(C(F)(F)F)cc1-c1ccc(/C=C(\C#N)C(=O)c2ccccc2)s1 | · | · | 15.8 | -15.1 | -3.6
